Among the data in PubChem BioAssay (Tox21) are outcome and Potency values, retold here.

Structures are written as SMILES. Inconclusive results are not listed. A number with no mark means an inactive call. Active and inactive are the calls of the source. Unless noted, calls come from the whole dose curve; as a rule, active = well fitted curve in the direction sought with a large enough effect in the repeat runs; inconclusive = weak or mixed curves; inactive = no such curve, though single readings can be large; an effect the other way counts as inactive or inconclusive.

Assay [1] can be described thus: qHTS assay to identify small molecule agonists of the NFkB signaling pathway - cell viability counter screen (AID 1159515; calls by dose curve; note: nearly all actives have a fitted effect of over 55% in size). To be noted: NFkB-bla ME-180 viability, CellTiter-Glo luminescence, 5 h; series mostly up to 61 µM. In short, it runs like this:
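Parallel cytotoxicity counter screen in ME-180 cells carrying an NFkB-response-element beta-lactamase reporter, 2,000 cells/well. Compound exposure lasted 5 hr at 37 C, 5% CO2. Cell viability was quantified by CellTiter-Glo luminescence.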
On the technique in general: In qHTS, concentration-response curves come from the screen itself.

Assay [2] in a line: qHTS assay to identify small molecule agonists of the endoplasmic reticulum stress response signaling pathway (AID 1159516; active = well fitted activation curve with a large enough effect in the signal ratio in the repeat runs, not every such curve was filed as active; the % refers to the signal ratio). Particulars: ESRE-bla HeLa, ER stress beta-lactamase reporter, 5 h; series mostly up to 61 µM. The essentials: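 Using a HeLa line with an ESRE-driven beta-lactamase gene, agonist activity was measured by FRET substrate fluorescence (460 and 530 nm emission) after cells were treated with compounds for 5 hr at 37 C and 5% CO2.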

A short description of assay [3]: qHTS assay to identify small molecule agonists of the endoplasmic reticulum stress response signaling pathway - cell viability counter screen (AID 1159517; calls by dose curve; note: nearly all actives have a fitted effect of over 50% in size). Particulars: ESRE-bla HeLa viability, CellTiter-Glo luminescence, 5 h; series mostly up to 61 µM. The essentials:
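In parallel with the ESRE reporter read, cytotoxicity was scored by CellTiter-Glo luminescence (30 min, room temperature) on HeLa ESRE-bla cells dosed for 5 hr.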

Assay [4] can be described thus: qHTS assay to identify small molecule antagonists of the retinoid-related orphan receptor gamma (ROR-gamma) signaling pathway - cell viability counter screen (AID 1159520). Note: nearly all actives have a fitted effect of over 50% in size. To be noted: Tet-on RORgamma CHO cells viability, ATP luminescence, 16 h; series mostly up to 92.4 µM. In short, it runs like this:
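Tet-on ROR gamma CHO cells were given compounds for 2 hr, then doxycycline hyclate at 1 uM final, and incubated 16 hr at 37 C. Viability was measured as ATP content by CellTiter-Glo luminescence.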

The target in assay [5] is Nuclear receptor ROR-gamma (Homo sapiens) (UniProt P51449). Put plainly: qHTS assay to identify small molecule antagonists of the retinoid-related orphan receptor gamma (ROR-gamma) signaling pathway (AID 1159521; note: nearly all actives have a fitted effect of over 50% in size; note: potency is the fitted concentration of half-maximal effect). Particulars: Tet-on RORgamma CHO cells, RORE-luciferase, 16 h; series mostly up to 92.4 µM. In short, it runs like this:
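Tet-on RORγ CHO cells carrying a ROR response element–luciferase reporter were pretreated with compounds for 2 h, then induced with 1 uM (final) doxycycline hyclate for 16 h at 37 C. Antagonism was read as decreased ONE-Glo luminescence.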

Assay [6] can be described thus: qHTS assay to identify small molecule agonists of the AP-1 signaling pathway - cell viability counter screen (AID 1159525; calls by dose curve; note: nearly all actives have a fitted effect of over 55% in size). Particulars: ME-180 AP-1-bla cells viability, ATP luminescence, 5 h; series mostly up to 76.8 µM. In short, it runs like this: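 Same-well cytotoxicity counter screen of the Tox21 10K library in ME-180 cells. The readout is ATP-dependent luminescence after 5 h compound treatment. Data are normalised to DMSO and tetra n-octyl ammonium bromide controls.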

Assay [7] in a line: qHTS assay to identify small molecule agonists of the AP-1 signaling pathway (AID 1159526; calls by dose curve). Particulars: ME-180 (cervical carcinoma) AP-1-bla reporter, beta-lactamase FRET ratio, 5 h; series mostly up to 76.8 µM.
Assay [8] deals with Retinoic acid receptor RXR-alpha (Homo sapiens) (UniProt P19793). Put plainly: qHTS assay to identify small molecule agonists of the RXR signaling pathway (AID 1159527; calls by dose curve; note: nearly all actives have a fitted effect of over 35% in size). Particulars: HEK293T RXRa-UAS-bla, beta-lactamase ratio, 16 h; series mostly up to 76.8 µM. The essentials: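 GeneBLAzer RXR-alpha-UAS-bla HEK 293T cells in medium with 2% charcoal-stripped FBS, pre-incubated 5 hr at 37 C, then exposed to compounds 16 hr. Beta-lactamase reporter read by FRET substrate, 2 hr room temperature, 460/530 nm emission.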
Chain of Retinoic acid receptor RXR-alpha (Homo sapiens) (P19793 whole entry, looked up): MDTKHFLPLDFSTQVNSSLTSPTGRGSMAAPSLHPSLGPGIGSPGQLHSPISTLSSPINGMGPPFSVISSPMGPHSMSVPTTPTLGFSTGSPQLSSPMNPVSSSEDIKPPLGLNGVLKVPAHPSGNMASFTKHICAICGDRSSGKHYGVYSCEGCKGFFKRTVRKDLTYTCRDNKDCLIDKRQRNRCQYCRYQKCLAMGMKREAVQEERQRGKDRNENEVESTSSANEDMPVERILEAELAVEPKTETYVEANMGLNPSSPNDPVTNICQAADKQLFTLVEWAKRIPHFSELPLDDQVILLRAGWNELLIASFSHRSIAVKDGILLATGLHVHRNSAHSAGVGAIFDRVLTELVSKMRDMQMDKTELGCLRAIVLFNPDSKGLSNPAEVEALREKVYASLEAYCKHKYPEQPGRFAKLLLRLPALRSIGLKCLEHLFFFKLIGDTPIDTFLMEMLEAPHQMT

Assay [9] in a line: qHTS assay to identify small molecule agonists of the RXR signaling pathway - cell viability counter screen (AID 1159529). Note: nearly all actives have a fitted effect of over 50% in size. To be noted: RXR-alpha-bla HEK293T viability, CellTiter-Glo, 16 h; series mostly up to 76.8 µM. In short, it runs like this:
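RXR-alpha-UAS-bla HEK 293T cells in medium with 2% charcoal-stripped FBS were preincubated 5 hr, then exposed to compounds for 16 hr at 37 C. Viability was read as CellTiter-Glo luminescence after 30 min at room temperature.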

Assay [10] can be described thus: qHTS assay to identify small molecule antagonists of the retinoid acid receptor (RAR) signaling pathway - cell viability counter screen (AID 1159551). Note: nearly all actives have a fitted effect of over 35% in size. To be noted: C3RL4 cells viability, ATP luminescence (CellTiter-Glo), 6 h; series mostly up to 92.4 µM. In short, it runs like this:
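ATP-based viability, C3RL4 cells, 6 h at 37 C with 1 uM final retinol co-added after compound; luminescence read 30 min post CellTiter-Glo, RT.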

Assay [11] is described as follows: qHTS assay to identify small molecule antagonists of the estrogen related receptor (ERR) signaling pathway from Tox21 library - cell viability counter screen (AID 1224834). Note: nearly all actives have a fitted effect of over 30% in size. To be noted: ERR reporter cells viability, CellTiter-Fluor, 17.5 h; series mostly up to 92.4 µM. In short, it runs like this: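 Compounds in DMSO were pinned onto ERR cells that had been incubated for 6 h, and the plates were held at 37 C for 17.5 h. CellTiter-Fluor reagent was then added and fluorescence was measured after 30 min.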

A short description of assay [12]: qHTS assay to identify small molecule antagonists of the vitamin D receptor (VDR) signaling pathway - cell viability counter screen (AID 743225). Note: nearly all actives have a fitted effect of over 50% in size. To be noted: VDR-bla HEK293T viability, CellTiter-Glo luminescence, 16 h; series mostly up to 61 µM. In short, it runs like this:
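VDR-bla HEK 293T cells, 4 h pre-incubation at 37C, then compound plus 1-alpha,25-dihydroxyvitamin D3 (3 nM final) for 16 h. After the beta-lactamase FRET read, CellTiter-Glo was added to the same wells; luminescence after 30 min at room temperature.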

As to `CCC(C)(CCCC(C)C)OC(C)=O` (stereo not drawn), the outcome in assay [1], in assay [2], in assay [3], in [4], in assay [6] and in [7] was inactive. Also, in assay [10], the outcome was inactive. For the same compound, the Potency result in assay [5], in [8], in [9] and in [11] was “inactive” in each case.

Take `COc1ccnc(CS(=O)c2nc3cc(OC(F)F)ccc3[nH]2)c1OC` (stereo not drawn): the outcome in [1], in assay [2], in assay [3], in [4], in [6] and in assay [7] was inactive. Moreover, the result in assay [10] was inactive. The Potency result in [5], in [8], in assay [9] and in assay [11] was “inactive” throughout.

Take `CC(C)(C#N)Nc1nc(Cl)nc(NC2CC2)n1`: the result in assay [12], in assay [1], in assay [2], in [3], in assay [4] and in [6] was inactive. Further, the result in assay [7] and in [10] was inactive. For the same compound, the Potency result in assay [5], in [8], in assay [9] and in assay [11] was “inactive” in each case.

In the case of `CCCCCCCCCCCCSC`, the compound was called inactive in assay [1], in assay [2], in assay [3], in [4], in assay [6] and in [7]. Besides, the result in assay [10] was inactive. The Potency entry in assay [5], in [8], in assay [9] and in [11] was “inactive” throughout.

In the case of `CN(C)[C@@H]1C(=O)C(C(=O)NCN2CCCC2)=C(O)[C@@]2(O)C(=O)C3=C(O)c4c(O)cccc4[C@@](C)(O)C3C[C@@H]12` (stereo partly drawn), the result in assay [12], in assay [1], in assay [2], in assay [3], in assay [4] and in assay [6] was inactive. Besides, the outcome in [7] and in assay [10] was inactive. Also, the Potency result in assay [5], in assay [8], in assay [9] and in [11] was “inactive” each time.

For `CCCCc1ccc2c(n1)[C@@H](c1ccc(OC)cc1C[C@H](C)C(=O)O)[C@H](C(=O)O)[C@H]2c1ccc2c(c1)OCO2`, the call in assay [12], in [1], in assay [2], in assay [3], in assay [4] and in assay [6] was inactive. Besides, the outcome in assay [7] and in assay [10] was inactive. The Potency entry in assay [5], in assay [8], in assay [9] and in assay [11] was “inactive” each time.

As to `CC(C)C1CCC(O)CC1` (stereo not drawn), the outcome in [12], in assay [1], in assay [2], in assay [3], in assay [4] and in assay [6] was inactive. The result in [7] and in [10] was inactive. Further, the Potency entry in assay [5], in assay [8], in [9] and in [11] was “inactive” in each case.

For `CO[C@@]1(NC(=O)CSC[C@@H](N)C(=O)O)C(=O)N2C(C(=O)O)=C(CSc3nnnn3C)CS[C@@H]21`, the compound was classed as inactive in assay [12], in [1], in assay [2], in assay [3], in assay [4] and in assay [6]. In addition, the outcome in assay [7] and in assay [10] was inactive. In addition, the Potency entry in [5], in assay [8], in assay [9] and in assay [11] was “inactive” throughout.

With `CCCCc1nc(Cl)c(CO)n1Cc1ccc(-c2ccccc2-c2nn[nH]n2)cc1`, the compound was called inactive in assay [12], in assay [1], in assay [2], in assay [3], in assay [4] and in assay [6]. For the same compound, the result in [7] and in assay [10] was inactive. Besides, the Potency result in assay [5], in [8], in assay [9] and in assay [11] was “inactive” in each case.

As to `C=CC(C)(CCC=C(C)C)OC(=O)CC` (stereo not drawn), the compound was classed as inactive in [12], in assay [1], in [2], in [3], in assay [4] and in [6]. Also, the outcome in [7] and in [10] was inactive. Besides, the Potency result in [5], in [8], in assay [9] and in assay [11] was “inactive” in each case.

For `OCCCCCO`, the compound was classed as inactive in assay [12], in assay [1], in assay [2], in assay [3], in [4] and in assay [6]. Moreover, the result in assay [7] and in assay [10] was inactive. Further, the Potency result in assay [5], in [8], in assay [9] and in assay [11] was “inactive” each time.

`CC(C)(N)C#N`: the compound was called inactive in [12], in [1], in assay [2], in assay [3], in assay [4] and in assay [6]. The outcome in [7] and in assay [10] was inactive. Besides, the Potency result in assay [5], in assay [8], in assay [9] and in assay [11] was “inactive” in each case.

Turning to `c1ccc(Cc2ccccc2)cc1`, the compound was called inactive in [1], in assay [2], in assay [3], in assay [4], in [6] and in assay [7]. Moreover, the result in assay [10] was inactive. In addition, the Potency result in assay [5], in assay [8], in assay [9] and in [11] was “inactive” each time.

Turning to `O=CN(CCO)CCO`, the compound was classed as inactive in assay [1], in assay [2], in assay [3], in assay [4], in assay [6] and in [7]. In addition, the call in assay [10] was inactive. Further, the Potency entry in [5], in assay [8], in assay [9] and in [11] was “inactive” throughout.

As to `CCCC(=O)O[C@]1(C(=O)CC)CC[C@H]2[C@@H]3CCC4=CC(=O)CC[C@]4(C)[C@H]3[C@@H](O)C[C@@]21C`, the call in assay [12], in [1], in [2], in [3], in assay [4] and in assay [6] was inactive. Further, the outcome in [7] and in [10] was inactive. In assay [5], the Potency is 10.6 µM (active). Also, the Potency entry in assay [8], in assay [9] and in [11] was “inactive” each time.

For `CO/N=C(\C(=O)N[C@@H]1C(=O)N2C(C(=O)O)=C(CSc3nc(=O)c(O)nn3C)CS[C@H]12)c1csc(N)n1`, the compound was classed as inactive in assay [12], in [1], in assay [2], in [3], in assay [4] and in [6]. The result in assay [7] and in assay [10] was inactive. Also, the Potency entry in [5], in assay [8], in assay [9] and in assay [11] was “inactive” in each case.

With `CN(C)CCN(C)CCN(C)C`, the outcome in assay [1], in assay [2], in assay [3], in [4], in assay [6] and in assay [7] was inactive. Besides, in assay [10], the result was inactive. The Potency entry in [5], in assay [8], in [9] and in assay [11] was “inactive” each time.

Take `C=CCCC(=O)O`: the compound was classed as inactive in [12], in assay [1], in assay [2], in assay [3], in assay [4] and in assay [6]. The outcome in assay [7] and in assay [10] was inactive. Moreover, the Potency entry in assay [5], in assay [8], in assay [9] and in [11] was “inactive” each time.

As for `FB(F)F`, the result in assay [1], in assay [2], in assay [3], in assay [4], in assay [6] and in assay [7] was inactive. Moreover, the result in assay [10] was inactive. Moreover, the Potency result in assay [5], in [8], in assay [9] and in [11] was “inactive” throughout.

With `COc1cc(C(=O)OC(COCCC(C)C)CN2CCOCC2)cc(OC)c1OC` (stereo not drawn), the outcome in assay [12], in [1], in [2], in assay [3], in assay [4] and in assay [6] was inactive. For the same compound, the result in assay [7] and in assay [10] was inactive. Besides, the Potency entry in assay [5], in assay [8], in assay [9] and in assay [11] was “inactive” throughout.
